# PubChem BioAssay
# Values without a mark were called inactive. How the calls were made is not given here.
# Molecular target: Pantothenate synthetase (Mycobacterium tuberculosis (strain ATCC 25618 / H37Rv)) (UniProt P9WIL5)
# Assay: Recombinant Mtb pantothenate synthetase (PanC) inhibitors, coupled enzyme, confirmatory (AID 375);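 further: 0% = full reaction with vehicle and 100% = no enzyme background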
# Details: coupled enzyme assay; at 10 µM, hits give high values
# Pantothenate synthetase (Mycobacterium tuberculosis (strain ATCC 25618 / H37Rv)), sequence (P9WIL5 whole entry, looked up): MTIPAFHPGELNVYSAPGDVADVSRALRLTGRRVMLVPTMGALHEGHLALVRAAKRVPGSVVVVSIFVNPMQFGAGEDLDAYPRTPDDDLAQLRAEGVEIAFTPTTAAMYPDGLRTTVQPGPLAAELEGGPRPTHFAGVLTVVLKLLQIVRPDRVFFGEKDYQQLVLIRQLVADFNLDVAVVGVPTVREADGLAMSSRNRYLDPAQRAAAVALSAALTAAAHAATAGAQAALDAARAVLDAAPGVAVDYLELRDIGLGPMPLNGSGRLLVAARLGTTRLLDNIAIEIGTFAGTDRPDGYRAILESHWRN
row,Structure (SMILES),inhibition [%]
1,CN(CC(=O)Nc1ccc(F)c(Cl)c1)S(=O)(=O)c1cccc2nsnc12,0
2,COCCNC(=O)CN(C)S(=O)(=O)c1ccc(Br)cc1,0
3,CN(CC(O)COCc1cccs1)C1CCCCC1 (configuration not stated),1
4,O=C(Nc1ccc(N2CCCC2)cc1)c1ccc(Br)o1,0
5,COC(=O)Cc1c(C)nc2nc[nH]n2c1=O,0
6,COc1cc(C2c3c(n[nH]c3C)C(=O)N2c2ccc(C)cc2)ccc1O (configuration not stated),0
7,Cc1nc2ccc(NC(=O)N3CCSCC3)cc2s1,1
8,COc1cc(C)nc(N2CCCC(C(=O)Nc3cccc(Cl)c3Cl)C2)n1 (configuration not stated),0
9,COc1ccccc1-c1coc2c(CN3CCN(CCO)CC3)c(O)ccc2c1=O,0
10,CCOc1ccc2nc(NC(=O)C3CCCN(S(=O)(=O)c4c(C)noc4C)C3)sc2c1 (configuration not stated),0
11,O=C(NC1(C(F)(F)F)C(=O)Nc2c1c(=O)[nH]c(=O)n2Cc1ccco1)C1CCCCC1 (configuration not stated),0
12,COc1ccc(C(=O)CSc2nnc(CNc3ccc(C)cc3C)o2)cc1,2
13,COc1ccc(-c2nnc(SCC(=O)Nc3ccc(Cl)cc3)n2C)cc1,0
14,COc1ccc(C(=O)Cn2c(N3CCCCC3)nc3c2c(=O)n(C)c(=O)n3C)cc1OC,6
15,COc1cc(OC)c(C2C(C#N)=C(N)OC3=C2C(=O)CC(C)(C)C3)cc1OC (configuration not stated),1
16,Cn1c(=O)c2c(nc(Br)n2CCSc2ncccn2)n(C)c1=O,9
17,CCSc1nc(C)nc2c1oc1ccccc12,0
